This is part of a sample that, as a whole, favours compounds with a hit. Of some 79,000 tested, about 15% had one in any assay. Unmarked numbers belong to inactive results. Calls of active or inactive are those of the source. Cut-off read from the data, not from the text of the source: active = growth inhibition above about 70%; inactive = the rest.
Assay: NCI Yeast Anticancer Drug Screen. Data for the bub3 strain (AID 167)
Details: S. cerevisiae bub3 mutant strain, active compounds read high
Protocol: Growth inhibition of yeast strains with defined genetic alterations is measured as a screen for potential anti-cancer activity. Selected strains with alterations in DNA damage repair or cell cycle control were exposed to compounds and growth inhibition was measured relative to vehicle treated controls. The strain used in this assay is bub3

[1] = at 5.0 µM (retest, dose inferred, filed as 0.5)
[2] = at 50.0 µM (retest, dose inferred, filed as 5.0)

Compound: Nc1ccc(SCCCc2c(N)nc(N)nc2N)cc1
- growth inhibition [1]: -9%
- growth inhibition [2]: -12%
- growth inhibition (at 50.0 µM): 95% (active)

Compound: CCC(C(=O)CCN(C)C)(c1ccccc1)c1ccccc1
- growth inhibition [1]: 59%
- growth inhibition [2]: 99% (active)
- growth inhibition (at 50.0 µM): 99.8% (active)

Compound: OC(Cc1cccnc1)(c1ccccc1)c1ccc(Cl)cc1 (configuration not stated)
- growth inhibition [1]: -3%
- growth inhibition [2]: 77% (active)
- growth inhibition (at 50.0 µM): 97.2% (active)

Compound: COc1ccc(/C=C(/C#N)c2ccccc2)cc1
- growth inhibition [1]: 10%
- growth inhibition [2]: 55%
- growth inhibition (at 50.0 µM): 73.5% (active)

Compound: Cc1ccc(C(c2ccc(N(C)C)cc2)c2ccc(N(C)C)cc2)cc1
- growth inhibition [1]: 98% (active)
- growth inhibition [2]: 92% (active)
- growth inhibition (at 50.0 µM): 94.7% (active)

Compound: Cc1c(-c2ccc(C(=N)N)cc2)oc(-c2ccc(C(=N)N)cc2)c1C
- growth inhibition [1]: 87% (active)
- growth inhibition [2]: 99% (active)
- growth inhibition (at 50.0 µM): 86% (active)

Compound: O=C1c2ccccc2C(=O)c2c1ccc(O)c2O
- growth inhibition [1]: 80% (active)
- growth inhibition [2]: 93% (active)
- growth inhibition (at 50.0 µM): 77.9% (active)

Compound: O=C(c1ccc(Cl)cc1)C1OC12C(=O)Nc1c(Cl)cc(Cl)cc12 (configuration not stated)
- growth inhibition [1]: -1%
- growth inhibition [2]: 99% (active)
- growth inhibition (at 50.0 µM): 99.2% (active)

Compound: CCOC(=O)c1ccccc1NC(OCC)C(=O)c1ccccc1 (configuration not stated) (tested in a mixture with another compound)
- growth inhibition [1]: -5%
- growth inhibition [2]: 71% (active)
- growth inhibition (at 50.0 µM): 70% (active)

Compound: COc1ccc2nc(-c3ccc(Cl)cc3)[nH]c2c1
- growth inhibition [1]: 3%
- growth inhibition [2]: 90% (active)
- growth inhibition (at 50.0 µM): 94.2% (active)

Compound: CC(=O)Nc1cccc2c1ccc1ccc3ccccc3c12
- growth inhibition [1]: 3%
- growth inhibition [2]: -1%
- growth inhibition (at 50.0 µM): 5.75%

Compound: CC1CN(C(=S)NNC(C)c2cc3ccccc3cn2)CC(C)O1 (configuration not stated)
- growth inhibition [1]: 39%
- growth inhibition [2]: 99% (active)
- growth inhibition (at 50.0 µM): 88.2% (active)

Compound: C=CC(=O)N1C/C(=C\c2ccccc2)C(=O)/C(=C/c2ccccc2)C1
- growth inhibition [1]: 40%
- growth inhibition [2]: 87% (active)
- growth inhibition (at 50.0 µM): 78.5% (active)

Compound: Clc1ccc(CN2COc3c(ccc4cccnc34)C2)cc1
- growth inhibition [1]: -4%
- growth inhibition [2]: 85% (active)
- growth inhibition (at 50.0 µM): 77.5% (active)
